About 83,000 compounds went through this panel and 20% of them were active in at least one assay; those are over-represented in the sample as a whole.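 Results are percent growth after 48 hours of single-concentration exposure. 100 means growth as in untreated cells, lower positive values show inhibition; negative values down to -100 show cell death.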 Values without a mark were called inactive. The source made the active and inactive calls. Rule for the calls: active = growth percent below 10; inactive = the rest.
Legend:
Test in all cases: NCI-60 one-dose screen, 48 h (100 = growth as untreated, 0 = no growth, -100 = all killed)
Settings in all cases: 10 µM unless noted
NCI-H23 lung = test system: NCI-H23 lung
NCI-H226 lung = test system: NCI-H226 lung
NCI-H322M lung = test system: NCI-H322M lung
HOP-62 NSCLC = test system: HOP-62 NSCLC
NCI-H460 lung = test system: NCI-H460 lung
HOP-92 NSCLC = test system: HOP-92 NSCLC
NCI-H522 lung = test system: NCI-H522 lung
A549/ATCC NSCLC = test system: A549/ATCC NSCLC
786-0 renal = test system: 786-0 renal
COLO 205 colon = test system: COLO 205 colon
DU-145 prostate = test system: DU-145 prostate
K-562 leukemia = test system: K-562 leukemia
MALME-3M melanoma = test system: MALME-3M melanoma
MDA-MB-231 breast = test system: MDA-MB-231 breast
RXF 393 renal = test system: RXF 393 renal
SF-268 CNS = test system: SF-268 CNS
SF-295 CNS = test system: SF-295 CNS
SF-539 CNS = test system: SF-539 CNS
UACC-257 melanoma = test system: UACC-257 melanoma
M14 melanoma = test system: M14 melanoma

Row | Structure (SMILES) | growth (NCI-H23 lung) | growth (NCI-H226 lung) | growth (NCI-H322M lung) [%] | growth (HOP-62 NSCLC) | growth (NCI-H460 lung) | growth (HOP-92 NSCLC) | growth (NCI-H522 lung) | growth (A549/ATCC NSCLC) | growth (786-0 renal) | growth (COLO 205 colon) | growth (DU-145 prostate) [%] | growth (K-562 leukemia) | growth (MALME-3M melanoma) | growth (MDA-MB-231 breast) | growth (RXF 393 renal) | growth (SF-268 CNS) | growth (SF-295 CNS) | growth (SF-539 CNS) | growth (UACC-257 melanoma) | growth (M14 melanoma)
1 | COc1ccc(-c2nc3ccc(-c4nc5ccc(N6CCN(C)CC6)cc5[nH]4)cc3[nH]2)cc1OC | 62.7% | 54.6% | 96.5 | 76.9% | 103% | 89.8% | 13.7% | 96.1% | 79.1% | 25.5% | 77.6 | 40.5% | 0.551% (active) | 82.9% | 96.6% | 50.6% | 66.6% | 70.5% | 25.2% | 18.3%
2 | O=C1Nc2c(ccc(Cl)c2Cl)/C1=C\c1cc(C(F)(F)F)cc(C(F)(F)F)c1 | 13.3% | 24.5% | 74.1 | 20.2% | -18% (active) | -22.6% (active) | 22.3% | 26% | -11.2% (active) | -74.9% (active) | 24.8 | 0.912% (active) | -55.5% (active) | -17.4% (active) | 21.8% | 9.57% (active) | 5.61% (active) | -11.3% (active) | 25% | -18.2% (active)
3 | COc1ccc2c(c1)O/C(=C\c1cccc(OCC(=O)Nc3nc4c(s3)CCCC4)c1)C2=O | 37.8% | 86.9% | 95.4 | 103% | 115% | -23.4% (active) | -91.4% (active) | 94.6% | 89.9% | 113% | 42.8 | 24.5% | 109% | 65.9% | -15.4% (active) | 89.4% | 75.8% | 87.8% | 95.1% | 90.9%
4 | NS(=O)(=O)c1ccc(CN=C2NC(=O)S/C2=C\c2ccc(Br)cc2)cc1 | 97.6% | 96.9% | 91 | 103% | 101% | 90.5% | 90.8% | 98.3% | 94.1% | 106% | 111 | 102% | 93.8% | 101% | 105% | 92.3% | 102% | 92.3% | 102% | 102%
5 | CN(C)CCN1C(=O)c2cccc3c(N)ccc(c23)C1=O | 44.3% | 23.9% | 58.5 | 58.1% | -5.38% (active) | 19.9% | 7.81% (active) | 6.47% (active) | 36.9% | 8.15% (active) | 25.9 | 2.08% (active) | 46.7% | 58.3% | 4.79% (active) | 17.5% | 21.4% | 19.4% | 9.42% (active) | 34.4%
6 | Cn1ncc2c(=O)nc3c(-c4ccccc4)n[nH]n3c21 | 101% | 91.9% | 80.9 | 95.5% | 103% | 116% | 73.2% | 101% | 99.9% | 119% | 101 | 119% | 98.6% | 102% | 121% | 101% | 84.5% | 96.2% | 98.7% | 104%
7 | COc1cc(/C=C/c2cc(/C=C/c3ccc(O)c(OC)c3)n(-c3c(C)cccc3C)c(=O)n2)ccc1O | 2.99% (active) | 4.63% (active) | 15.9 | -2.09% (active) | 7.91% (active) | -3.15% (active) | -10.2% (active) | 2.96% (active) | 12.6% | -40.9% (active) | 12.7 | 5.52% (active) | -14% (active) | 23.1% | -32.1% (active) | 8.69% (active) | 8.43% (active) | -23.5% (active) | -6.5% (active) | 8.07% (active)

Reference: PubChem BioAssay (NCI)
